# PubChem BioAssay (NCI)
# This is part of a sample that, as a whole, favours compounds with a hit. Of some 83,000 tested, about 20% had one in any assay.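 Cell lines were cultured in 96-well plates, exposed to a single compound concentration, and assessed for percent growth 48 hours later.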 A number with no mark means an inactive call. Calls of active or inactive are those of the source. Rule for the calls: active = growth percent below 10; inactive = the rest.
# What was measured:
# Assay in all cases: NCI-60 one-dose screen, 48 h (100 = growth as untreated, 0 = no growth, -100 = all killed)
# Settings in all cases: 10 µM unless noted
# [1] = tested on: NCI-H23 lung
# [2] = tested on: NCI-H226 lung
# [3] = tested on: NCI-H322M lung
# [4] = tested on: HOP-62 NSCLC
# [5] = tested on: NCI-H460 lung
# [6] = tested on: HOP-92 NSCLC
# [7] = tested on: NCI-H522 lung
# [8] = tested on: A549/ATCC NSCLC
# [9] = tested on: 786-0 renal
# [10] = tested on: COLO 205 colon
Structure (SMILES),growth [1],growth [2],growth [3],growth [4],growth [5],growth [6],growth [7],growth [8],growth [9],growth [10]
COc1c(B(O)O)cccc1-c1nc2ccc3[nH]ncc3c2c2c1CCCC2,15.5%,-10.6% (active),16%,7.22% (active),8.49% (active),32.8%,15.1%,8.01% (active),25.9%,4.2% (active)
COc1ccc(-c2nn(-c3cccc(Cl)c3)cc2/C=C2\C(=N)N(c3ccccc3)N=C2N)cc1,51.2%,40.8%,44.9%,65.8%,6.92% (active),96.2%,51.5%,36.6%,29.1%,-22.8% (active)
CCOC(=O)c1c(NC(=O)c2ccccc2)sc2c(O)c(CN(CC)CC)ccc12,2.37% (active),-21.7% (active),50.6%,-17.2% (active),4.01% (active),46.3%,-45.3% (active),11.4%,18.5%,-74.7% (active)
CC(CN1CCN(CCOCCO)CC1)CN1c2ccccc2Sc2ccc(Cl)cc21 (stereo not given),72.7%,83.5%,88.2%,107%,50.2%,-3.33% (active),33.3%,75.1%,65.5%,-79.9% (active)
COc1cc(C2=NOC(c3cc(OC)c(OC)c(OC)c3)C2)ccc1OCCCCOc1cc2c(cc1OC)C(=O)N1CCC[C@H]1C=N2 (stereo not given in full),-15.9% (active),9.32% (active),-6.38% (active),9.48% (active),-29.6% (active),-29.3% (active),-41.7% (active),6.75% (active),-4.62% (active),-78% (active)
COc1ccc(C2C3=C(COC3=O)N(CCO)c3cc(OC)c(OC)cc32)cc1 (stereo not given),106%,101%,104%,95.7%,105%,86.9%,92.8%,108%,96.3%,110%
CCOC(=O)C1=C(C)NC(SCc2nnc(-c3ccc(Cl)cc3)o2)=NC1c1ccc(Cl)cc1 (stereo not given),78.8%,69.9%,82.3%,92.8%,79%,64.1%,68.9%,69%,83.4%,79.6%
COc1ccc2c(c1)CCCC21C(=O)Nc2c(Cl)cccc21 (stereo not given),86%,85.9%,88.1%,55.7%,94.4%,72.3%,27.7%,68.7%,78.9%,80.6%
C=CCn1c(SCC(=O)Nc2ccc(/C(C)=N\O)cc2)nnc1-c1cc(-c2ccc(Cl)cc2)nc2ccccc12,24.1%,50.7%,26.2%,49.6%,17.2%,50.4%,22.4%,19.4%,23%,27.8%
COC(=O)c1ccc(NC(N)=NCCC(C)(C)c2ccc(C(F)(F)F)cc2)nc1,17.5%,37.4%,74.5%,63.7%,31.6%,39%,39%,54.2%,56.9%,-71.2% (active)
C#CC[C@@H]1C[C@]2(C)[C@H]3CC[C@@H]4[C@H]5C(C(=C)C)CC[C@]5(C(=O)NCCCCN)CC[C@@]4(C)[C@]3(C)CC[C@H]2C(C)(C)[C@H]1OC(C)=O (stereo not given in full),11.7%,96.1%,60.4%,105%,-56.5% (active),42.2%,-64.4% (active),-54.1% (active),-87.5% (active),-71.6% (active)
CCOC(=O)C(Nc1ccccc1)C(=O)OCC,108%,99.6%,88.1%,101%,115%,72.9%,102%,100%,110%,119%
COc1ccc(NC(=O)C2c3ccccc3C(=O)N(CC(C)C)C2c2cccs2)cc1 (stereo not given),95.2%,92.7%,110%,90.1%,94.3%,94.1%,92.3%,89.5%,98.8%,105%
COc1ccc2[nH]cc(/C=C3\C(=O)Nc4ccccc43)c2c1,42.3%,62.1%,37.8%,28.8%,26%,31.3%,17.5%,26.5%,53.8%,40.6%
COc1ccc(C2=NN(C=O)C(c3ccc(OS(=O)(=O)c4ccc(C)cc4)c(OC)c3)C2)cc1 (stereo not given),37.8%,67.4%,99.9%,61.3%,62.8%,32.8%,21.3%,42.6%,78.1%,63.3%
CC(=O)c1cc(C(=O)c2ccc3c(c2)Sc2ccccc2N3)c2c(C)cccn12,27%,47.8%,37.4%,19.1%,6.41% (active),94%,12.5%,19.5%,4.46% (active),-43.7% (active)
